In the supplement of paper PMC10681739 one finds RUNX1 binding intensity data, which are given here for 40 sequences.
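Also: Full-length recombinant human RUNX1 bound to double-stranded 36-bp genomic probes on a high-density microarray, scored as Alexa488 fluorescence per spot via anti-RUNX1 antibody, median of four replicate spots.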

Chain of RUNX1 (Q01196 whole entry): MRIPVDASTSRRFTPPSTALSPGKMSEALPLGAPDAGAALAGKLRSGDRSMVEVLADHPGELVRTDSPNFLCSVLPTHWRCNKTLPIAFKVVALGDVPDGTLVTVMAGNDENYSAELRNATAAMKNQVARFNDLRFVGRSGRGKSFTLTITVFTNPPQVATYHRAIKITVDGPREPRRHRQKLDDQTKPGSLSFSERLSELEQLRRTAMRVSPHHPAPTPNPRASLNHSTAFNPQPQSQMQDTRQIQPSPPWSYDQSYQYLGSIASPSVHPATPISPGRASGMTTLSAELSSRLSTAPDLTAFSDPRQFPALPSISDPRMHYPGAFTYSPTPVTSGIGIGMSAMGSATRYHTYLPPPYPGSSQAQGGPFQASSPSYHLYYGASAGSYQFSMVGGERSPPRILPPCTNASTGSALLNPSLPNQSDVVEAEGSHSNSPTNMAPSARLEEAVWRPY

In this assay the target is RUNX1 (UniProt Q01196). The assay is described as follows: RUNX1 binding intensity (PBM fluorescence), RUNX1 alone (arbitrary fluorescence units); higher = stronger binding. To be noted: RUNX1 concentration 2 nM; ETS1 concentration 0 nM. On the procedure:
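Cooperative gcPBM on 36-bp genomic probes with neighbouring ETS1 and RUNX1 sites. Recombinant human RUNX1 (2 nM) was incubated alone or with ETS1 (25 nM) and detected with anti-RUNX1 antibody plus Alexa488 secondary. Values are medians over 4 replicate spots; the RUNX1+ETS1 data were normalised to the RUNX1-only data. The probes sit in constant array flanks that are not printed.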
AACTCCTGGCCGGAACGGCACAGACCGCACTCCCGC: the RUNX1 binding intensity was found to be 938.
ATGTCAGGAAGAGGCTCAGGGCTGTGGTTTCTCTGT: the RUNX1 binding intensity worked out at 979.
In turn, TACAGCTTCCTTCACCCCACTTGTGGCCTGGGTTAC came in with an RUNX1 binding intensity of 814.
Regarding TTCATAAAGGAGAGGAAACCTGACCACGACAGAAAG, the RUNX1 binding intensity came out at 897.
The result for CCGCTTCCTTAGAGGTTAAGTGGTGGTGGTTCAGTT reads 856.
On to GGGGGAGCAAGCGCCTTCCGCGGTCGCTGGGGGGAG, for which the RUNX1 binding intensity is 939.
The result for CATCTCGGAAACGGACAGCAAGATCCCGCATTAACA reads 977.
The result for GAACCTGGGAGGCGGAAGTTGCGGTTAGCCGAGATC reads 13500; that for AGTTTCCTGAACTCAGAGCACAGTTGTGGTGCAGAA, 743.
The result for GCTTAAGGAAGGGACAACTAGAGTGGGTTACTCTGC reads 863; that for TACCTAGACCCTTTCCGCCCTTACCGCGGCCAGACA, 1210.
For CCCATCCATCCGCCTCCAAAGTAACCTCAAGAATTT, the RUNX1 binding intensity was 2140.
The result for CCATTTCCCGCCTACCGACCTGCTGCACCGCACGGA reads 1430.
The sequence GGGCGGAAGGGGTTCGCACGCCAAGAACCGCCATGC gave an RUNX1 binding intensity of 855.
The result for GTTGGTCGCGCGCCTTCCTGCGGCTAAGATGGCGAC reads 749.
The result for CACCCTGCCACTTCCCTAAACTCCCCGCACAGGCCG reads 1640; that for AGACTCCATCCGCCATGTTGGATGCCGCAGATTCGC, 813; that for AGAGGCTTCCTGAGGAACTGGTGTGGTCAGGGGAGC, 740.
The result for AGGTTCGTGGCAGGAAAGTTTGTGGCAGCAAAGCCT reads 1190.
GCCTCCTTCCTGGGCTCCTTTAAGAGGGTGGTAACG gave an RUNX1 binding intensity of 743.
For GTCCCCGACTTCCGCTCTCGGTTGGTGGTTGGCTTT, the RUNX1 binding intensity was determined as 894.
GATGACTTCCTCAGTTCAGGGCTATGTGCGGGGGAG gave an RUNX1 binding intensity of 833.
The result for TGCAGCGCATCCTGGGACGTGCGGGCGGTGCATGAG reads 727; that for AGCAGGGCTCGCCGGGAAATGTGGTTTCTCCAGCCG, 843; that for TTACCCCGGCGGAACGGAGGCCTGCGGTCGCGGCGG, 941.
Sequence AGAGCCACATCCCGCGCAGAGGACCGCGGCGACCGG returned an RUNX1 binding intensity of 764.
The result for TCCTGCCCTCCCATCCTGTGGTCAGAGGCCAGGGCT reads 854; that for TGCAATTGGCAGACAGGAAACCGCGGCGTTTTCTGG, 764.
On to TATCGACAAAAGTTCCGGCCCGCGGTAGCGGAGGGA, for which the RUNX1 binding intensity worked out at 879.
The result for GACACAAGACAGTTTCCGTCAGTGGTTAAGCCCTAA reads 845; that for CCACCATCTTTCCGGCTCCCTCGCGACCACCACGAC, 1410; that for TTAGAGCTGACATCCTTGCGGTCCACAGCCTCCAAA, 961.
Turning to ACGAGAGTCTAGAGGAAACCAACCCGCAACTCACTG, the RUNX1 binding intensity was 892.
With CCCTTCCTGTGAGGGAGGTTCCAGTTCCCACAGCGG, the RUNX1 binding intensity turned out to be 782.
The result for GCCCCTTTTTCCTGGGATGAGCGGTTAGCGGAGGGG reads 1090.
Consider AAGACACCAACGCTCGGAAACCGCCAGACACCAACG, for which the RUNX1 binding intensity is 945.
Turning to CAGACACCAACGCTCGGAAACCGCCAGACACCAAGG, the RUNX1 binding intensity turned out to be 1030.
The result for CAACCCAAGGGGATGTGCTCACTGCGGTGAGGAGGC reads 806.
The result for GAAACGTCACCCAGAGGAAACCCACAAGGGGCGTGG reads 875; that for CTCAGGTTATCTAGGAAATCTACCGCACGCTAAAGT, 858.
